Source: PubChem BioAssay AID651548 (Broad Institute, 2012)
Screen size: about 57,000 compounds; about 200 (0.35%) were called active. Shown is part of a subset that was picked to be rich in actives. Unmarked numbers belong to inactive results.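 How the source made its calls: active means mean inhibition of replicates at least 50% and every single replicate also reaching 50%; inconclusive means mean inhibition at least 50% but some replicate falls below 50%; inactive means mean inhibition under 50%.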

Target: Histone-lysine N-methyltransferase EZH2 (Homo sapiens) (UniProt Q15910)
Sequence (Q15910 whole entry, looked up): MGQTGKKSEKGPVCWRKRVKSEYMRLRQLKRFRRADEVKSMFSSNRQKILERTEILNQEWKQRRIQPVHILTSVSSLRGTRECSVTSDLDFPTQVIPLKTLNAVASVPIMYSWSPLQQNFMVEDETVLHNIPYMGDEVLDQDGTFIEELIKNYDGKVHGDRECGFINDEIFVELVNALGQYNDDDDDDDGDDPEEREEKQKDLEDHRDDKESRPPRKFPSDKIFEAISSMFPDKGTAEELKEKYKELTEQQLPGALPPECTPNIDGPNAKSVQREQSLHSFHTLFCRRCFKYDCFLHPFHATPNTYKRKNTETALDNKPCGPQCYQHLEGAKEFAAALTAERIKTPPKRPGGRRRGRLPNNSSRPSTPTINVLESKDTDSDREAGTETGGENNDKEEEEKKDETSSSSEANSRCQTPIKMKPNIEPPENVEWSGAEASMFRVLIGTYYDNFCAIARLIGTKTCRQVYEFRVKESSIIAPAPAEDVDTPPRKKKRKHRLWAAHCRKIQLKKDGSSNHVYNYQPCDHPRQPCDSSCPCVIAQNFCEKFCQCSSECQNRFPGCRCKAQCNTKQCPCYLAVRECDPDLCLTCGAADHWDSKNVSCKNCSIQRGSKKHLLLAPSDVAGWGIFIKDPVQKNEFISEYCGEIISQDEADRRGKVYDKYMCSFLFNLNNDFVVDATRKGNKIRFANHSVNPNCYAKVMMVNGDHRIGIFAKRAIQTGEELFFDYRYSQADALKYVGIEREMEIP
Assay: EZH2/PRC2 methyltransferase inhibitors, primary screen, biochemical, DELFIA time-resolved fluorescence, single point (AID 651548);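 further: dimethyl H3K27 on biotinylated H3 21-44 peptide detected by antibody; plate controls were median neutral control wells for no effect and median positive control wells for full effect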
Conditions: PRC2 H3K27 methylation, DELFIA TRF, 1 h; at 12.5 µM; stronger effect = higher value

| SMILES | inhibition |
| --- | --- |
| CCCCCCCCCCCCCC(=O)O[C@@H]1[C@@H](C)[C@@]2(O)[C@@H](C=C(CO)C[C@]3(O)C(=O)C(C)=C[C@@H]23)[C@@H]2C(C)(C)[C@]12OC(C)=O | -10.7% |
| CC(C)(Cc1c[nH]c2ccc(Cl)cc12)NCCOc1ccccc1OCC1CC1 | 3.93% |
| c1ccc2c(c1)[I+]c1ccccc1-2 | -3.64% |
| c1ccc(CCCCN2CCC(c3ccccc3)CC2)cc1 | 11.8% |
| C[C@@H]1O[C@@H](O[C@@H]2C=C3CC[C@@H]4C(C[C@@H](O)[C@]5(C)[C@@H](c6ccc(=O)oc6)CC[C@]45O)[C@@]3(C)CC2)[C@H](O)[C@H](O)[C@H]1O[C@@H]1O[C@H](CO)[C@@H](O)[C@H](O)[C@H]1O (stereo not given in full) | 75.9% (active) |
